# According to the supplement of paper PMC6555819:
# Tested on: THRa:RXRa (NR concentration 90 nM, RXRa partner concentration 90 nM)
# Assay: PBM binding z-score (relative to random genomic background probes); higher = stronger binding; sequences stand for … in GC…GCGATTGACAGCGTAGAATGAAGG
# Outline: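 Ligand-free nuclear receptor dimers were bound for 1 h to custom Agilent 4×180K protein-binding microarrays. Detection used antibodies against each partner (one per run). Binding z-scores rest on regression-normalized fluorescence, with random background probes as the reference.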
row,Sequence,PBM binding z-score
1,ATATGTAGGTTTCATCCGGGTCATTCAGGCTATG,3.22
2,CCTACTGGGTCAAGGTCATTGATCAGTCAAAGCA,4.24
3,AGTCAAAGTTAACTAGGTAACGTAAGATTCAGCT,0.564
4,CCTACTGGGCCATTTAGAGGTCATTGATCATATG,3.31
5,CCTTACGGCTCACTGACAGGTTATAGCATTTGGA,0.0321
6,CCTAGCAGGCCAACCTGGGTCACTCAAGGCTTGA,3.63
7,GCATATAGGTAATACAATGTGAAAGTCCGATTGT,0.425
8,ATCTAAAGGTCGAGGTGAGTATAGAGAAAGGGAA,3.09
9,ATCTCTAGGTAAAGATAATTCAGTGAATGCAAAT,0.654
10,ATCGAAAGGTCGACGAGGTGAGCATACACCGTTT,3.75
11,ATCCCTAGGTAAAAGTTCAGTGAATCCCGAGGAT,1.13
12,CGTCCAAGGTCAGCAGGTCAGTGAAAGCGACGTG,4
13,CCTGCTGGGCCATCAGGTCATTGATATCAACGTT,3.19
14,GCAGATAGGTAATACAAGGTGAAAGTCCGATTGT,4.12
15,TCTCGGAGGACACGAAAGGTCAGGGCTCGACATC,3.83
16,CGAACTTGGTCATCCAGGACAGTGAATACATTGA,1.91
17,TCATATAGGTCAAGGTGAAAGTCGAACGATATGA,3.47
18,TCATATAGGTAAACAGGTGAAAATCCGTAAGTTA,0.866
19,ACAAGTTGGTCAGCTGAGGTCACACACAATTCGG,5.13
20,CCTACTGGGCCATCAGGACATTGATATCAACGTT,1.41

row,Sequence,PBM binding z-score
1,TCTATTAGTTGAGTAGGGCAACCGAAACAGCGGA,-0.257
2,CGAACGAGGGCATGAGATGATAGCAAATGCCGAT,0.979
3,TCTTGTACATCAAAGGTTAAGAAAGCCGAAGCCT,1.48
4,AGTAGCAGGCCAAGTTTGGGTCACTCAAACAAAG,2.62
5,GCAGTCAGGTGAAACGCAGGTAACTCAGGGTGGC,1.8
6,ATATGTAGGTTATCGGGTCAATCAGTTTGCGCAT,3.3
7,CAAACTAGGTCAAGAGGTCAACGTCCGCTTCCCG,4.5
8,GCGACTGCGGCAAAGCAGGTTACCATAAGGTTGG,0.953
9,TCTAGCAGGCCAGAGGGTCACTTAAGAGGTACGG,1.53
10,CCTACTGGGCCACGAAATGTCATTGATTCAGTGA,0.211
11,TCGAGTAGGTTACCAATGGGTCATTCAGCTTTCT,1.62
12,GGAACGTGGGCAAGTTGATAGCAGAGTTTGATGG,-0.685
13,ATCTCTAGGTAAAGTTAAGTGAAAGATCGATAGA,0.478
14,CCTACTGAGCCAAGGTCATTGATCAGTCAAAGCA,3.52
15,CATGCTAGGTCATGGTCAGCTAATCTACAGTATG,2.87
16,GCAGACAGGTGAAACGCAGGTTACTCAGGGTGGC,1.88
17,CAAACTAGATCAAGAGGTCAAAGTCCGCTTCCCG,3.93
18,TCTCGGAGGACACGAAAGGACAGAGCTCGACATC,2.23
19,ATATGTAGGTTAGCTGGGGTCATTCAAACTAGGC,5.16
20,GGAACGAGGGCATTCGTGTTGATAGCATGGCGAT,0.978
